Bioassay records from PubChem.
Only some compounds are listed: those with a hit (about 5.4% of all), similar ones and a draw of the others.
Beta cell apopt: inhibitors of cytokine-induced beta cell apoptosis, primary screen, luminescence; actives 0.8% (n = 300,000); AID 435005, 2010; protection from apoptosis, % (no concentration beside the values); INS-1E cytokine-induced death, ATP luminescence, 48 h; percent of positive-control rescue, neutral wells zero;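 active means Every replicate reaches about 75%, or at least half do and their mean reaches it too, limit read from the data; inconclusive means At least half of replicates reach the limit but their mean does not; inactive means Under half of replicates reach the limit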;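 further: 0% = cytokine-treated negative control wells and 100% = positive control rescue; higher means more ATP so stronger rescue from cytokine killing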
Calb FLC: C. albicans growth inhibition with fluconazole, primary screen, CaCi-2 strain, Alamar Blue fluorescence; C. albicans CaCi-2 (fluconazole-resistant clinical isolate) + fluconazole, 48 h; growth inhibition, % (no concentration beside the values); actives 0.57% (n = 300,000); AID 1979, 2009;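 active means growth inhibition above about 58% in most replicates, limit read from the data, passing the limit was not always enough; inconclusive means exactly half the replicates above a set limit; inactive means most replicates below a set limit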;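 further: all wells also contain fluconazole at 8 µg/ml as a sub-toxic cotreatment; 0% = median of DMSO wells and 100% = median of geldanamycin control wells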
CSC inhib: cancer stem cell viability inhibitors, primary screen, luminescence; cancer stem cell-like cells viability; inhibition, % at 7.5 µM; actives 1.1% (n = 300,000); in the data active means inhibition above about 75%; inconclusive means no clear call, values can overlap the other calls; tested in HMLE shEcad cells
SKKanGAS inh: S. pyogenes SKKanGAS growth inhibitors in kanamycin, primary screen, streptokinase expression inhibitor project, SKKanGAS strain, BacTiter-Glo luminescence; 6 h; inhibition, % at 7.5 µM; actives 1.3% (n = 300,000);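 active means mean replicate score, as percent of positive control median, at least 50; inconclusive means mean below 50 but one replicate at or above 50; inactive means mean and every replicate below 50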;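 further: strain carries kanamycin resistance gene driven by streptokinase promoter and grows in 40 µg/ml kanamycin; loss of luminescence reflects streptokinase promoter inhibition or plain growth inhibition; 0% = median of DMSO wells and 100% = positive control at its reference dose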
MPTP inh: mitochondrial permeability transition pore inhibitors, primary screen, biochemical, isolated mouse mitochondria, absorbance. Ca2+ swelling absorbance, 30 min. inhibition, % at 10 µM. actives 1.4% (n = 360,000);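 active means inhibition of 50% or more, scaled per plate between neutral and stimulator controls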;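 further: 0% = DMSO wells given calcium and 100% = 1 mM EGTA wells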
Mdm2-MdmX inh: inhibitors of human Mdm2-MdmX association, primary screen, cell-based, luminescence, split luciferase, SaOS-2, uHTS | actives 3% (n = 330,000) | SaOS-2 split-luciferase Mdm2/MdmX complementation | inhibition, % at 8 µM;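 active means inhibition of at least 50% at 8 µM in the primary screen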
Target sequence (O15151 whole entry, looked up): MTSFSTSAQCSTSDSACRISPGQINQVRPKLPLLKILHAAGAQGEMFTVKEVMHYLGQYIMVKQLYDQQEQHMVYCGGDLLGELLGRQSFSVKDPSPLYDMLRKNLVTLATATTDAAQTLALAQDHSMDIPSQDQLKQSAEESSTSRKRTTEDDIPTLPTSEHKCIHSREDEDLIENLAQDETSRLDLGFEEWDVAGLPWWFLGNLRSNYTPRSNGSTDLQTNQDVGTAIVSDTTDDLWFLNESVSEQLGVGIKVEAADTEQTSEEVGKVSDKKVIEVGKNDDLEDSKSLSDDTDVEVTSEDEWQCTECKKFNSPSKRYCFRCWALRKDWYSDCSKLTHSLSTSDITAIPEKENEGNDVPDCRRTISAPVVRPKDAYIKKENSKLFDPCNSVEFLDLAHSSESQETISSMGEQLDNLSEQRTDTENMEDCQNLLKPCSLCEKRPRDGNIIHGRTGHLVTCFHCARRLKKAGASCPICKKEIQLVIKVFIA
Target sequence (Q00987 whole entry, looked up): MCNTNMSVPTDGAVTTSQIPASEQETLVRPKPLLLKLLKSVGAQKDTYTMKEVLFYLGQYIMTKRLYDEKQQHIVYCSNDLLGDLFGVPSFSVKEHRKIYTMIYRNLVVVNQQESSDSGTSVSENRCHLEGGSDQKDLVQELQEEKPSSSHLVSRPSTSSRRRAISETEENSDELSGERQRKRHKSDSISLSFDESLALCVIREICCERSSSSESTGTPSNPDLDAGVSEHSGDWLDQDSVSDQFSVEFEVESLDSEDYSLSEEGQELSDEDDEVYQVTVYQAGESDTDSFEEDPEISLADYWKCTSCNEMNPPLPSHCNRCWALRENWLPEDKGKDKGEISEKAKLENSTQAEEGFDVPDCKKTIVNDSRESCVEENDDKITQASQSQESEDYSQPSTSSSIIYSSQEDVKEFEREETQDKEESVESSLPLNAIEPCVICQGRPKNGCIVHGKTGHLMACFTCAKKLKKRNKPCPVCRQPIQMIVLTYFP
Rh123 counter: fluorescence retest of MPTP screen hits in isolated mitochondria, single concentration; AID 624504, 2012; shares compounds with MPTP inh; actives 78% (n = 5,000); membrane potential, Rhodamine 123 fluorescence; inhibition, % at 10 µM; in the data active means inhibition above about 22%;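 further: 0% = DMSO vehicle and 100% = positive control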
MPTP swell DR: mitochondrial permeability transition pore inhibitors, dose response, biochemical, absorbance, uHTS hits; shares compounds with MPTP inh; isolated mitochondria swelling; IC50, µM; actives 58% (n = 780); AID 651561, 2012; in the data active means IC50 below about 20 µM
MPTP cs DR: fluorescent counter-screen in isolated mitochondria, dose response, counter-screen for MPTP inhibitor project, biochemical, fluorescence, uHTS hits | actives 49% (n = 780) | isolated mitochondria counterscreen, fluorescence read-out | shares compounds with MPTP inh | IC50, µM | AID 651564, 2012; in the data active means IC50 below about 80 µM
Starred values were filed as active, the others as inactive; i = inactive; u = inconclusive; x = no result shown.

SMILES | Beta cell apopt | Calb FLC | CSC inhib | SKKanGAS inh | MPTP inh | Mdm2-MdmX inh | Rh123 counter | others
CCCCc1ccc(NC(=S)Nc2ccc(Cl)c(S(=O)(=O)N(C)C)c2)cc1 | 0 | -12 | 24 | -5 | 97* | x | 76*
CC(=O)Nc1c(-c2ccccc2)nc2cc(C)ccn12 | 1 | -3 | -7 | -3 | 1 | 10 | x
COc1ccc(C(=O)OCc2c(-c3cccc(OC)c3)ncc3ccccc23)cc1 | -1 | x | 1 | x | 1 | 22 | x
CCCCNC(=O)C1CCN(C(=O)Nc2ccc(C)cc2)CC1 | -3 | -6 | 4 | -6 | -2 | 13 | x
COC(=O)c1ccc(C(=O)NC(=S)Nc2nc3c(s2)CC(C)CC3)cc1 (configuration not stated) | -9 | 2 | -8 | -7 | 3 | -37 | x
Cc1cc(C)cc(NC(=O)c2cccc3c2C(=O)N(C2CCCCC2)C3)c1 | 6 | 10 | -23 | 16 | 3 | 17 | x
Cc1onc(-c2c(Cl)cccc2Cl)c1C(=O)NCc1ccco1 | -2 | 0 | -8 | -3 | 72* | -8 | 4 | MPTP swell DR=i;MPTP cs DR=>80
NNC(=O)Cn1nc(-c2ccccc2)c2ccccc2c1=O | -1 | -1 | -5 | 10 | 1 | 15 | x
COc1ccccc1CN=Cc1[nH]c2ccc(Br)c(Cl)c2c1O | -7 | u | -5 | 3 | 1 | 15 | x
COc1cc(/C=C2/C(=O)c3cccc([N+](=O)[O-])c3C2=O)c(Br)cc1O | -5 | x | 42 | x | 134* | x | 53*
Fc1ccc(C2CCNCC2COc2ccc3c(c2)OCO3)cc1 (configuration not stated) | 2 | 10 | 7 | 2 | 3 | 34 | x
Oc1c(C=C2N=c3ccccc3=N2)sc(=S)n1C1CCCCC1 | 0 | -5 | -5 | -4 | 77* | -9 | -7 | MPTP swell DR=>100;MPTP cs DR=>80
Cc1ccc(-n2[nH]c(C)c(/C=N/Nc3ccc([N+](=O)[O-])cc3[N+](=O)[O-])c2=O)cc1C | 54 | -8 | 71 | 29 | 115* | 24 | 61*
CC(=O)c1cn(CCOc2ccccc2C)c2ccccc12 | x | 19 | 2 | 5 | 96* | 11 | 82*
CCOc1ccc(N(C)S(=O)(=O)c2ccc(C)c(C(=O)NCc3cccs3)c2)cc1 | 2 | x | 1 | x | 0 | 13 | x
CN(C)CCCN1c2ccccc2Sc2ccc(C(F)(F)F)cc21 | -1 | -12 | 9 | -1 | 102* | 13 | -21
CCOc1cc(/C=C2\SC(N)=NC2=O)ccc1O | 0 | 7 | 2 | -16 | 0 | -10 | x
O=C(Nc1cc(S(=O)(=O)N2CCCCC2)ccc1O)c1ccccc1NS(=O)(=O)c1ccc(F)cc1 | 4 | 43 | 44 | 20 | 97* | 19 | 71*
O=C(NNC(=S)NC(=O)c1ccccc1[N+](=O)[O-])c1ccccc1O | 5 | -24 | 9 | 0 | -1 | 12 | x
CCn1nc(C(C)C)cc1C(=O)N1CCCC(CO)(Cc2ccc(F)cc2F)C1 (configuration not stated) | -7 | -1 | 11 | -13 | -1 | -4 | x
COc1ccc(NC(=O)c2nc[nH]c2C(=O)NCCCCCNC(=O)OC(C)(C)C)cc1 | -3 | x | -7 | x | x | 28 | x
Cc1nc(C(=O)Nc2cc(F)cc(Cl)c2)sc1C1(C)CC(c2ccccc2)=NO1 (configuration not stated) | -1 | -14 | 12 | 9 | -2 | 20 | x
CC(=O)c1ccc(OCc2cc(C(=O)N3CCC(c4ccncc4)CC3)no2)cc1 | 35 | -19 | -1 | -4 | 96* | 19 | 87*
Cc1ccc2nc(N(CCCN(C)C)C(=O)COc3ccc(Cl)cc3)sc2c1 | 3 | -4 | -16 | -6 | 56* | 0 | -19 | MPTP swell DR=4.2*;MPTP cs DR=78*
O=C(Nc1cc(S(=O)(=O)N2CCCCC2)ccc1Cl)c1ccccc1NS(=O)(=O)c1ccc(F)cc1 | 130* | u | 83* | 42 | 97* | x | 60*
SMILES | Beta cell apopt | Calb FLC | CSC inhib | SKKanGAS inh | MPTP inh | Mdm2-MdmX inh | Rh123 counter | others
CNC(=O)CN(c1ccc(C23CC4CC(CC(C4)C2)C3)cc1)S(C)(=O)=O | 4 | u | 51 | -3 | -1 | -3 | x
CCOC(=O)C1CCN(c2c(NCCCN3CCCCC3)c(=O)c2=O)CC1 | -2 | 0 | -6 | -1 | 2 | -17 | x
COc1ccc(NC(=O)c2ccc(CN(c3cc(Cl)ccc3C)S(=O)(=O)c3ccccc3)cc2)cc1OC | -2 | -10 | 21 | 7 | 1 | 8 | x
COc1c(O)cccc1[C@@H](O)C1CCN(CCc2ccc(F)cc2)CC1 | 4 | 4 | 2 | 0 | 1 | 6 | x
CCN(CC)S(=O)(=O)c1ccc(O)c(C(=O)OCC(=O)NC23CC4CC(CC(C4)C2)C3)c1 | -7 | x | -1 | x | 83* | 28 | 81*
O=C(CNC(=O)Cc1ccc(Cl)cc1)NCC(=O)N1CCCCC1 | 2 | 7 | -5 | 1 | -2 | 17 | x
COc1cc(C)c(NC(=S)Nc2ccc(C)c(Cl)c2)cc1OC | 0 | -3 | -1 | 3 | 61* | -1 | 77*
COc1ccc(NC(=O)c2c(NC(=O)CNCc3ccco3)sc3c2CCC3)cc1 | 15 | 2 | -2 | 8 | 1 | 7 | x
COCC1CCN(C(=O)c2cc(COc3cccc4cnccc34)on2)CC1 | 28 | -4 | -4 | -5 | 6 | 40 | x
O=C1N/C(=C\c2ccc(O)cc2)C(=O)c2ccccc21 | -1 | 20 | 9 | -5 | 73* | -1 | -7
CCCCn1c(N)c(NCC)c(=O)[nH]c1=O | x | x | x | x | 0 | 0 | x
CC(=O)NN1C(=O)/C(=C\c2ccc(O)cc2)SC1=S | 7 | 15 | -9 | 4 | 1 | -7 | x
O=C(Nc1cccc(Cl)c1)Nc1sccc1-c1nc2ccccc2s1 | 8 | -6 | 76* | 27 | 78* | -34 | 69*
O=[N+]([O-])c1ccc(-c2ccc(/C=N/c3c(-c4ccco4)nc4ccccn34)o2)c(Cl)c1 | x | 0 | x | -5 | x | x | x
S=C(NCc1cccnc1)Nc1cccc(Cl)c1 | -3 | 1 | x | 6 | -1 | 0 | x
Cc1ccc(S(=O)(=O)NNC(=O)C2CC=CCC2C(=O)O)cc1 (configuration not stated) | -1 | 2 | 6 | -4 | 55* | 7 | 2 | MPTP swell DR=>100;MPTP cs DR=>80
CC(=O)c1sc(Nc2nc3ccc(F)cc3s2)nc1C | 40 | -4 | 27 | 6 | 71* | -89 | 63*
Cc1cc(-n2c(C)cc(C(=O)CSc3ncnc4ccccc34)c2C)no1 | 25 | 0 | 8 | 17 | 97* | 31 | 88*
